CYP2C19 inhib: human CYP2C19 inhibition | P33261 | AID 778 | CYP2C19 Supersomes, luciferin-H EGE luminescence, 30 min | inhibition, % at 5 µM | 96,000 tested, 21% active;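 active means CYP2C19 inhibition above a set limit at 5 µM in the primary screen, cut at about 50% in these data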;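 further: plate controls were negative control wells for no effect and 2.5 mM tranylcypromine positive control for full effect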
Target sequence (P33261 whole entry, looked up): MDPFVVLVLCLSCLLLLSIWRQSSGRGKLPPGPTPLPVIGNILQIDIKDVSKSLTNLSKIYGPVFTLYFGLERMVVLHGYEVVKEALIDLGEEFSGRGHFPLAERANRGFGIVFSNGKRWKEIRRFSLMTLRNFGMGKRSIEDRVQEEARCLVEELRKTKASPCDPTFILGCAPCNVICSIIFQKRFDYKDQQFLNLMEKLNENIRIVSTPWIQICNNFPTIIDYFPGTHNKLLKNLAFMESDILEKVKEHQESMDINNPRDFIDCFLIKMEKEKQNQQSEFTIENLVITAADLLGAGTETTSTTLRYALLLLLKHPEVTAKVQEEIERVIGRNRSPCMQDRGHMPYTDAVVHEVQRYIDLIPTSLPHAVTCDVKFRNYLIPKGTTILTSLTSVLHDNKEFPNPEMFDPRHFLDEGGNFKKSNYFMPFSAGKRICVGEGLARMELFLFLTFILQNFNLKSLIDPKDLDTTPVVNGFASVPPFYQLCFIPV
CYP2C9 inhib: inhibitors of human CYP2C9. P11712. CYP2C9 Supersomes, luciferin-H conversion, luminescence. inhibition, % at 5 µM. 96,000 tested, 20% active. AID 777;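 active means blocking of liver enzyme CYP2C9 beyond about 50% at 5 µM, limit read from the data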
PostGolgi ctrl: yeast control strain growth, post-Golgi counter-screen | 98,000 tested, 5% active | inhibition, % at 10 µM | efflux-deficient yeast background strain, growth absorbance A615, 16 h
CYP2C9 activ: activators of human CYP2C9. 96,000 tested, 1.4% active. activation factor at 5 µM. recombinant CYP2C9, luciferin-H conversion, luminescence; active compounds read high; factor 1 = untreated enzyme, 0 = blocked;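 active means activation factor of 2 or more for CYP2C9 at a 5 µM dose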;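 further: 0 = sulfaphenazole-blocked wells and 1 = vehicle-only wells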
CYP2C19 act: increases human CYP2C19 enzyme activity | recombinant CYP2C19, luciferin-H EGE luminescence; active compounds read high; 0 = fully inhibited enzyme, 1 = untreated enzyme | P33261 | 96,000 tested, under 10 active | activation factor at 5 µM;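 active means activation factor of at least 2 at 5 µM in the primary screen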;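 further: 0 = wells with 2.5 mM tranylcypromine and 1 = vehicle-only wells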
PostGolgi yeast: growth inhibition of a yeast mutant, post-Golgi transport screen; AID 739; inhibition, % at 10 µM; post-Golgi transport phenotypic cell assay; 98,000 tested, 0.9% active;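 further: yeast cells grown in 1536-well plates; yeast grown about 18 h at 30C before absorbance read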
* marks the source's active call; other numbers are inactive results; . = no result shown. Shown are actives, neighbours in structure and some others; about 32% of the full set was active somewhere. Unless noted, no stated cut-off is given here; in the data, active means inhibition above about 30%; inactive means the rest.

SMILES	CYP2C19 inhib	CYP2C9 inhib	PostGolgi ctrl	CYP2C9 activ	CYP2C19 act	PostGolgi yeast
CSc1nc2c(c(-c3ccc(O)cc3)c1C#N)CCC2	34	-49	11	1.5	0.7	15
Cc1noc(C)c1S(=O)(=O)N1CCN(C(c2ccccc2)c2ccc(Cl)cc2)CC1 (stereo not drawn)	75*	77*	-3	0.2	0.2	-4
O=C1NCC2=C1C(c1ccc(Br)cc1)Nc1ccccc1N2 (stereo not drawn)	22	55*	25	0.5	0.8	-4
Cc1c(N=c2c(=O)c3ccccc3c2=O)c(=O)n(-c2ccccc2)n1C	.	.	3	.	.	6
CSc1ccccc1NC(=O)c1c(C)noc1C	10	-4	6	1	0.9	-8
Cc1ccc(Cn2ccc(NC(=O)c3cc(C)on3)n2)cc1	70*	62*	-5	0.4	0.3	20
Cc1ccc(S(=O)(=O)N2CCCN(S(=O)(=O)c3ccc(C)cc3)CC2)cc1	8	-66	11	1.7	0.9	9
CCc1nn(C(C)C(=O)NC(C)CCc2ccco2)c(=O)c2cc3occc3n12 (stereo not drawn)	60*	77*	8	0.2	0.4	-2
COC(=O)C1=C(C(=O)OC)C2(OC1c1cccc(F)c1)C(=O)c1ccccc1C2=O (stereo not drawn)	20	29	7	0.7	0.8	-5
COc1ccc(CCNC(=O)c2nn(C)cc2Cl)cc1	70*	3	6	1	0.3	2
CC1CCN(S(=O)(=O)c2ccc(C(=O)Nc3sccc3C(N)=O)cc2)CC1	52*	59*	20	0.4	0.5	0
COc1ccc(OC)c(C2C(C(=O)c3cccs3)=C(O)C(=O)N2c2cc(C)on2)c1 (stereo not drawn)	17	43	-2	0.6	0.8	18
Cc1nc(NCCc2ccccc2)c2oc3ccccc3c2n1	31	48	51*	0.5	0.7	18
CCN(CC)CCNc1ncnc2c1sc1nc(N3CCOCC3)c3c(c12)CC(C)(C)SC3	22	23	12	0.8	0.8	7
Cc1ccsc1C(=O)N1CC(=O)Nc2ccccc21	23	-7	0	1.1	0.8	-4
CC(C)(C)NS(=O)(=O)c1ccc(CCC(=O)Nc2ccc3c(c2)OCO3)cc1	58*	94*	-1	0.1	0.4	4
COc1ccc(-n2c(SCC(=O)Nc3ccccc3)nnc2-c2ccc(NS(=O)(=O)c3ccc(C)cc3)cc2)cc1	3	-1	7	1	1	-9
CCN(CCCNC(=O)C1CCC(=O)N1Cc1ccc(F)cc1)c1cccc(C)c1 (stereo not drawn)	15	14	-2	0.9	0.8	-1
CCCC(=O)Nc1cc(C)c(NC(=O)c2ccccn2)cn1	54*	-3	-7	1	0.5	-6
CC(C)(C)NS(=O)(=O)c1ccc(Oc2ncc(C(F)(F)F)cc2Cl)cc1	6	-9	19	1.1	0.9	-3
COc1ccc(/C=C/C(=O)c2ccccc2O)cc1CN1CCOCC1	58*	44	14	0.6	0.4	19
COC(=O)c1ccc(NC(=O)CSc2nccn2CCc2ccccc2)cc1	76*	50*	30	0.5	0.2	-7
CSc1cccc(NC(=O)C2CCCN(S(=O)(=O)c3ccc(F)cc3)C2)c1 (stereo not drawn)	40	24	11	0.8	0.6	3
CCc1ccc(NC(=O)CSc2nnc(CNC(=O)c3c(F)cccc3Cl)o2)cc1	21	52*	-1	0.5	0.8	-2
CN(CC(=O)O)S(=O)(=O)c1cccs1	-10	-9	22	1.1	1.1	-2
SMILES	CYP2C19 inhib	CYP2C9 inhib	PostGolgi ctrl	CYP2C9 activ	CYP2C19 act	PostGolgi yeast
CCOC(=O)C1=C(O)/C(=C\c2cccc(OC)c2)N=C1C	65*	28	-2	0.7	0.3	-4
CCc1ccc(CNc2ccc3c(c2)ncn3C)cc1	70*	21	-7	0.8	0.3	10
COc1ccc(CN2CC(C(=O)NCc3cccc(OC)c3)CC2=O)cc1 (stereo not drawn)	47	0	-3	1	0.5	-8
COC(=O)c1ccc(N2CCOCC2)c(NC(=O)Nc2cccc(OC)c2)c1	24	71*	.	0.3	0.8	-4
O=C(O)c1ccc(Sc2nnc(-c3cccc(Br)c3)o2)c([N+](=O)[O-])c1	-33	66*	2	0.3	1.3	-3
O=C(N/N=C1\CCCc2ccccc21)c1ccc([N+](=O)[O-])cc1Cl	11	-30	14	1.3	0.9	-2
CSc1nc2nc3c(cn2n1)C(=O)CC(c1ccccc1)C3 (stereo not drawn)	51*	50	-3	0.5	0.5	-3

Screening results from PubChem BioAssay.
